# Several values for one entry are separate records, joined by “and”; a condition that tells them apart may be missing. Equal entries are not always repeated. Records with an inconclusive call do not appear. A structure can be active in one record and inactive in another. Activity calls are given as the source filed them. Unless noted, calls come from the whole dose curve; as a rule, active = well fitted curve in the direction sought with a large enough effect; inconclusive = small, poorly fitted or top-dose-only effect, or another doubt; inactive = no such curve, though single readings can be large; an effect the other way counts as inactive or inconclusive.
# Tests used:
# [1] = Primary qHTS for small molecule stabilizers of the endoplasmic reticulum resident proteome: Secreted ER Calcium Modulated Protein (SERCaMP) assay (AID 1508630); note: potency is the fitted concentration of half-maximal effect
# Procedure, shortened: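 GLuc-SERCaMP-expressing SH-SY5Y cells, pretreated 16 h with compound, are challenged with thapsigargin to empty ER calcium stores; after 4 h, coelenterazine is added directly to the medium and luminescence is imaged.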
# [2] = AP1 Signaling Pathway (AID 357; active = well fitted curve in either direction with a large enough effect, not every such curve was filed as active;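 note: ME-180 reporter cells stimulated with EGF at its EC50 level; % is set by controls: 0 for no effect and ±100 for the full control effect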); conditions: ME-180 AP-1-bla reporter, EGF-induced, beta-lactamase ratio, 5 h
# Procedure, shortened: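 A ratiometric CCF4 readout (405 nm excitation; 460 and 530 nm emission) quantified AP-1-driven beta-lactamase in ME-180 cells after 5 h with compound and EC50 EGF; AC50 values were derived for activators and inhibitors.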
# [3] = molecular target: Cytochrome P450 1A2 (Homo sapiens) (UniProt P05177); test: p450-cyp1a2 (AID 410; calls by dose curve; note: potency is the fitted concentration of half-maximal effect;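 for activity change, negative = inhibition: -100% = full effect of reference inhibitor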)
# Procedure, shortened: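 Inhibition was calculated relative to 57 uM furafylline (full inhibition). The reaction used human CYP1A2 at 20nM with Luciferin-ME at its Km, 100uM, driven by an NADPH-regenerating system for 60 min at room temperature.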
# [4] = Stat Signaling Pathway (AID 446; active = well fitted curve in either direction with a large enough effect, not every such curve was filed as active;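 note: ME-180 cervical cancer cells given 40 pM IL-6 alongside compound; SIE-controlled beta-lactamase reporter measured as 460/530 nm FRET emission ratio; % is set by controls: 0 for no effect and ±100 for the full control effect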); conditions: ME-180 SIE beta-lactamase reporter, IL-6 stimulated, 5 h
# Procedure, shortened: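 ME-180 SIE-bla cells; overnight plating; cpd + IL-6 40 pM, 5 h, 37 C; LiveBLAzer 2.5 h RT; 460/530 nm emission ratio. Normalized to 300 pM IL-6 and 125 nM JAK inhibitor controls.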
# [5] = molecular target: Glucocorticoid receptor (Homo sapiens) (UniProt P04150); test: GR-GFP Redistribution (AID 450;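 active = compounds whose dose series gives a full or clear partial fitted curve of increased nuclear translocation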; note: potency is the fitted concentration of half-maximal effect); conditions: U2OS GR-GFP nuclear translocation, laser cytometry, 2 h
# [6] = molecular target: Glucocorticoid receptor (Homo sapiens) (UniProt P04150); test: GR-EFC Redistribution (AID 451; calls by dose curve; note: potency is the fitted concentration of half-maximal effect); conditions: CHO-K1 GR-EFC translocation, beta-gal luminescence, 2 h
# Procedure, shortened: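 Translocation of GR-ED fusion to nuclear EA restores b-gal, read by luminescence after 1 h room-temperature detection. Engineered CHO-K1 biosensor cells, 1,000/well, exposed 2 h at 37 C to titrations up to 46 uM final.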
# [7] = molecular target: Mitogen-activated protein kinase 10 (Mus musculus) (UniProt Q61831); test: JNK3 AlphaScreen Assay (AID 530; active = well fitted curve in either direction with a large enough effect, not every such curve was filed as active;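 note: kinase came from lysate of stimulated human HepG2 cells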; note: potency is the fitted concentration of half-maximal effect)
# Procedure, shortened: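 Room-temperature AlphaScreen kinase assay; pre-activated HepG2 lysate as JNK3 source, biotin-GST-cJun(1-79) substrate, 10 uM ATP, compound 15 min preincubation.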
# [8] = molecular target: Cytochrome P450 2C9 (Homo sapiens) (UniProt P11712); test: qHTS Assay for Inhibitors and Substrates of Cytochrome P450 2C9 (AID 883); note: nearly all actives have a fitted effect of over 60% in size; note: potency is the fitted concentration of half-maximal effect
# Procedure, shortened: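 Turnover of Luciferin-H (100uM, KM) by 10nM human CYP2C9 was measured over 60 min at 37C with NADPH regeneration; inhibitors and some substrates reduce luminescence. Data normalized to sulphaphenazole 57uM.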
# [9] = molecular target: Cytochrome P450 3A4 (Homo sapiens) (UniProt P08684); test: qHTS Assay for Activators of Cytochrome P450 3A4 (AID 885); note: nearly all actives have a fitted effect of over 65% in size
# Procedure, shortened: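 20nM CYP3A4 + 25uM Luciferin-PPXE (=KM), 200mM KPO4; cpd 10 min RT; NADPH regen, 60 min RT; stop w/ detection buffer, 20 min; luminescence. Normalized to 57 uM ketoconazole.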
# [10] = molecular target: Cytochrome P450 2C19 (Homo sapiens) (UniProt P33261); test: qHTS Assay for Inhibitors and Substrates of Cytochrome P450 2C19 (AID 899); note: nearly all actives have a fitted effect of over 60% in size; note: potency is the fitted concentration of half-maximal effect
# Procedure, shortened: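 Reactions contain 5nM enzyme, 10uM Luciferin-H EGE (KM) and 50mM KPO4; compound preincubates 10 min at 37C, NADPH regeneration starts turnover for 60 min. Luminescence after detection reagent gives activity.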
# [11] = molecular target: DNA dC->dU-editing enzyme APOBEC-3G (Homo sapiens) (UniProt Q9HC16); test: qHTS for inhibitors of Vif-A3G interactions: Validation (AID 588379); note: 0% is about no effect
# Procedure, shortened: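 HeLa cells stably expressing Vif and A3G-eYFP, 700 cells/well, incubated overnight at 37 deg C, then exposed to compound overnight at 37 deg C. Inhibition of Vif-mediated degradation read as increased yellow fluorescence (Ex 488/Em 500-530) by laser-scanning cytometry.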
# [12] = NFAT Signaling Pathway (AID 444; active = well fitted curve in either direction with a large enough effect, not every such curve was filed as active;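 note: carbachol stimulus at about its EC50 of 1 µM final; % is set by controls: 0 for no effect and ±100 for the full control effect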); conditions: Jurkat NFAT-bla M1, carbachol, beta-lactamase ratio, 5 h; at 38 µM (top of the series)
# Procedure, shortened: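 Read-out: CCF4 FRET ratio (460 nm/530 nm) after 1 h RT dye loading, used for %activity and AC50 from titration series. Cells: Jurkat NFAT-β-lactamase/M1 line, treated with compound plus 1 uM carbachol for 5 h, 37 °C.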
# [13] = molecular target: 3',5'-cyclic-AMP phosphodiesterase 4B (Homo sapiens) (UniProt Q07343); test: qHTS Assay for Inhibitors of PDE-IV (AID 607; active = well fitted activation curve with a large enough effect in the main read-out, with a control signal flat, not every such curve was filed as active; note: % of control where 0% means no effect)
# Procedure, shortened: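 ACTOne HEK293 cells carry a modified cAMP-gated CNG channel and express endogenous PDE4; plated 1000 cells/well, compounds up to 22.9 uM final. Membrane-potential dye fluorescence (ex 535/em 590) was read; parental cells received 10 uM forskolin + 100 uM RO 20-1724.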
# [14] = qHTS Assay for Lipid Storage Modulators (AID 1519; calls by dose curve); conditions: Drosophila S3 cells, BODIPY lipid droplet/cell ratio, laser cytometry, cells loaded with oleic acid; for activity change, negative = inhibition: at 57.5 µM (top of the series)
# Procedure, shortened: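 Cells seeded at 5,000 per well were treated with compounds over a concentration series and loaded with oleic acid (400 uM, as added). Lipid droplet fluorescence (488 nm excitation, 500-530 nm channel) was read by laser-scanning cytometry and normalized to 20 uM Triacsin C.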
# [15] = molecular target: Ubiquitin carboxyl-terminal hydrolase 1 (Homo sapiens) (UniProt O94782); test: Inhibitors of USP1/UAF1: Pilot qHTS (AID 504865);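 note: rhodamine fluorescence freed from ubiquitin-rhodamine substrate followed over time; top concentration of the series differs between compounds; % is set by controls: 0 for no effect and ±100 for the full control effect; nearly all actives have a fitted effect of over 35% in size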
# Procedure, shortened: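 Kinetic fluorescence assay: 1nM USP1/UAF1, 15 min compound preincubation, then 150nM Ub-Rho; 480/540 nm.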
# [16] = molecular target: Cytochrome P450 3A4 (Homo sapiens) (UniProt P08684); test: qHTS Assay for Inhibitors and Substrates of Cytochrome P450 3A4 (AID 884); note: potency is the fitted concentration of half-maximal effect; nearly all actives have a fitted effect of over 50% in size
# Procedure, shortened: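 20 nM human CYP3A4 with 25 uM Luciferin-PPXE (at KM) in 200 mM KPO4, preincubated 10 min with compound; NADPH regeneration started a 60 min RT reaction. Luciferin detected by luminescence, normalized to 57 uM ketoconazole as full inhibition.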
# [17] = NCATS anti-infectives library activity on HEK293 viability as a counter-qHTS vs the C. elegans viability qHTS (AID 1745854);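 note: HEK293 cells exposed to compounds for 24 hr before the viability read; % is set by controls: 0 for no effect and ±100 for the full control effect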
# Procedure, shortened: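 Cytotoxicity in human HEK293 cells is measured by ATP-dependent CellTiter-Glo luminescence following a 24 hr incubation with titrated library compounds at 37C. Top final concentration is 41.7 uM.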
# [18] = measured here: cell count channel max response
# [19] = measured here: lipid channel max response
# Cytochrome P450 3A4 (Homo sapiens), sequence (P08684 whole entry, looked up): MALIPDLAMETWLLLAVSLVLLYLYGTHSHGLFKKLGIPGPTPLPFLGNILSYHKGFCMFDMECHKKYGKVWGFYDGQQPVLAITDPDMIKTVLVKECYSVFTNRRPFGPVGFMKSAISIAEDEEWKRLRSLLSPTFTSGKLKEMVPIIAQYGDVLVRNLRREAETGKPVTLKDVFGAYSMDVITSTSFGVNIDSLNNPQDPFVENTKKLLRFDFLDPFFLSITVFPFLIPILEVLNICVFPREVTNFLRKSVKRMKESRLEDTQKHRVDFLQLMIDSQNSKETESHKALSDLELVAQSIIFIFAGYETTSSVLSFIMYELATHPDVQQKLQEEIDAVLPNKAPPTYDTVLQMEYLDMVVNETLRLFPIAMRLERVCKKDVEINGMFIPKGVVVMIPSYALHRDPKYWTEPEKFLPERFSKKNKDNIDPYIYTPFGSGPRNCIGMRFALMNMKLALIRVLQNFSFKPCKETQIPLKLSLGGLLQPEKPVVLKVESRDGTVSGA
# Ubiquitin carboxyl-terminal hydrolase 1 (Homo sapiens), sequence (O94782 whole entry, looked up): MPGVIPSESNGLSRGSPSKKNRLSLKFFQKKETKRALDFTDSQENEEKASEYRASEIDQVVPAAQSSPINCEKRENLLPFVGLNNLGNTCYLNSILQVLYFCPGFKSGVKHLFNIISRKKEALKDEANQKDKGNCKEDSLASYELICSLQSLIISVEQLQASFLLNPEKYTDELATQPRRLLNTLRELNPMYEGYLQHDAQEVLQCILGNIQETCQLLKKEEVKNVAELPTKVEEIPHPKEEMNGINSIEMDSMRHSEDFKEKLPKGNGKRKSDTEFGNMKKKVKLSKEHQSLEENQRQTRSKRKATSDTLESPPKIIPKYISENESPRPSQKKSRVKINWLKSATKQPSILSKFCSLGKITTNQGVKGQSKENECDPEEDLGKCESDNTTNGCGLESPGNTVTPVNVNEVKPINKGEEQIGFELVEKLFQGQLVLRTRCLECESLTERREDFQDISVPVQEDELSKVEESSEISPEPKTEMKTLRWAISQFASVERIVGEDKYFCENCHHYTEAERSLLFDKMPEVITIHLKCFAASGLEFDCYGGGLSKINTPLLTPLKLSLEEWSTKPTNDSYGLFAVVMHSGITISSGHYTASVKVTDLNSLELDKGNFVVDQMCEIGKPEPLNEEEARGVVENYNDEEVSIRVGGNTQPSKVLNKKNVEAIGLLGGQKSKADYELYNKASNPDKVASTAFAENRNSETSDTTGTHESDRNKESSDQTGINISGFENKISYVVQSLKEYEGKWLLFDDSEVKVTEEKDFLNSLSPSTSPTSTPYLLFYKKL
# Cytochrome P450 2C9 (Homo sapiens), sequence (P11712 whole entry, looked up): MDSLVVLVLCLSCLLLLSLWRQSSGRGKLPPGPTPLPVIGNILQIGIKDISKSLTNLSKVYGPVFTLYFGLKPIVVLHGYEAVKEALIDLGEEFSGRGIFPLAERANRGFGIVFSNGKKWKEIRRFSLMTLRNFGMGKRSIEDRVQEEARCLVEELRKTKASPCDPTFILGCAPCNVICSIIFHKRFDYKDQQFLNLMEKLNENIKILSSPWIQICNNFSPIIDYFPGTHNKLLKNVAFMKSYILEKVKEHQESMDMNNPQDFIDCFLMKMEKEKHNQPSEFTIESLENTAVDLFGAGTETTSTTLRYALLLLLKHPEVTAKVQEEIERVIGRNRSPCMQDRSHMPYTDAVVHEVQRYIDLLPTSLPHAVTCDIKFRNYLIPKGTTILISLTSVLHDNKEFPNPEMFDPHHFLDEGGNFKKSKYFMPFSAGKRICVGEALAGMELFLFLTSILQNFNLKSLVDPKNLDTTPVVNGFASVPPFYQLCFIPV
# Cytochrome P450 1A2 (Homo sapiens), sequence (P05177 whole entry, looked up): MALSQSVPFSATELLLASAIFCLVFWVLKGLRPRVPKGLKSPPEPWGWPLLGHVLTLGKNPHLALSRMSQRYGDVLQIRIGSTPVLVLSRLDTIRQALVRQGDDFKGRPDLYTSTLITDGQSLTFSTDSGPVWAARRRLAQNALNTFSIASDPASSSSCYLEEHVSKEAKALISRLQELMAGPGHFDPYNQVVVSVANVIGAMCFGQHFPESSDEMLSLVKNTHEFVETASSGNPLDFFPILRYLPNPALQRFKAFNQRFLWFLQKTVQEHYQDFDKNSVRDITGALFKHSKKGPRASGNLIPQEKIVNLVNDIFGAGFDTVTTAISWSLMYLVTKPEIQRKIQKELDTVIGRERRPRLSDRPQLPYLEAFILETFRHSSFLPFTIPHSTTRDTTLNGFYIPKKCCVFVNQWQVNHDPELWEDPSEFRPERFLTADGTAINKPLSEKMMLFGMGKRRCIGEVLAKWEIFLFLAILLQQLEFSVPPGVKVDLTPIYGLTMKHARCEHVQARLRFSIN
# Glucocorticoid receptor (Homo sapiens), sequence (P04150 whole entry, looked up, the tested form may be a part): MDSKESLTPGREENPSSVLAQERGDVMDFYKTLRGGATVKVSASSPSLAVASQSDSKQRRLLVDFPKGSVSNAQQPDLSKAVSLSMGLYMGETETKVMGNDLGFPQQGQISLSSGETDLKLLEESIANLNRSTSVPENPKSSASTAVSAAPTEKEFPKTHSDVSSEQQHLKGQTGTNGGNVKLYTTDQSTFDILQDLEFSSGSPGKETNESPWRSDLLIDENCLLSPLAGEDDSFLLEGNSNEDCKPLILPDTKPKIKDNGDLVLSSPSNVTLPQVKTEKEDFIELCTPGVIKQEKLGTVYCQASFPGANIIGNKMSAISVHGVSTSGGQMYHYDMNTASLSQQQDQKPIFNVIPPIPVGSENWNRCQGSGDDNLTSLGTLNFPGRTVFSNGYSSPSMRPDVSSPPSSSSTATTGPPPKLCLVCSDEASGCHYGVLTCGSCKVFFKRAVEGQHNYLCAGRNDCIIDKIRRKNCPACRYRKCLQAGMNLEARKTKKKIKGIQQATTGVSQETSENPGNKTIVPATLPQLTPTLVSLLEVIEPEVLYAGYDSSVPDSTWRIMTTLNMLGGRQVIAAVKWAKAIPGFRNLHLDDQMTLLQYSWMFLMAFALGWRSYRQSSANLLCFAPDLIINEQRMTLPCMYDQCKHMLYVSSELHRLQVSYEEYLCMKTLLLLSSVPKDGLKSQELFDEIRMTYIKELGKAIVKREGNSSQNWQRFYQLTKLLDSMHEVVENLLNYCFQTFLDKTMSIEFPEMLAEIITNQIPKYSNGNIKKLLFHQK
# DNA dC->dU-editing enzyme APOBEC-3G (Homo sapiens), sequence (Q9HC16 whole entry, looked up): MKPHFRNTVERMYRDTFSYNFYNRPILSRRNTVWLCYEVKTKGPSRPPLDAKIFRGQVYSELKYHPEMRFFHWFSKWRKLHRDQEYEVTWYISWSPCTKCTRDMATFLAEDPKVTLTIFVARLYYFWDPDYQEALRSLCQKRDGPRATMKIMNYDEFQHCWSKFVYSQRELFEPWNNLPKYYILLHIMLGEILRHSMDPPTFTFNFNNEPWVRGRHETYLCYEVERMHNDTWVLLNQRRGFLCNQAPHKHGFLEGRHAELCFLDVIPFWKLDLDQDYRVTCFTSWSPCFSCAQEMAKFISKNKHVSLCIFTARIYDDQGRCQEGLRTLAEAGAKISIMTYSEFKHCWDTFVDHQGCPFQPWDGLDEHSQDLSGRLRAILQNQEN
# 3',5'-cyclic-AMP phosphodiesterase 4B (Homo sapiens), sequence (Q07343 whole entry, looked up): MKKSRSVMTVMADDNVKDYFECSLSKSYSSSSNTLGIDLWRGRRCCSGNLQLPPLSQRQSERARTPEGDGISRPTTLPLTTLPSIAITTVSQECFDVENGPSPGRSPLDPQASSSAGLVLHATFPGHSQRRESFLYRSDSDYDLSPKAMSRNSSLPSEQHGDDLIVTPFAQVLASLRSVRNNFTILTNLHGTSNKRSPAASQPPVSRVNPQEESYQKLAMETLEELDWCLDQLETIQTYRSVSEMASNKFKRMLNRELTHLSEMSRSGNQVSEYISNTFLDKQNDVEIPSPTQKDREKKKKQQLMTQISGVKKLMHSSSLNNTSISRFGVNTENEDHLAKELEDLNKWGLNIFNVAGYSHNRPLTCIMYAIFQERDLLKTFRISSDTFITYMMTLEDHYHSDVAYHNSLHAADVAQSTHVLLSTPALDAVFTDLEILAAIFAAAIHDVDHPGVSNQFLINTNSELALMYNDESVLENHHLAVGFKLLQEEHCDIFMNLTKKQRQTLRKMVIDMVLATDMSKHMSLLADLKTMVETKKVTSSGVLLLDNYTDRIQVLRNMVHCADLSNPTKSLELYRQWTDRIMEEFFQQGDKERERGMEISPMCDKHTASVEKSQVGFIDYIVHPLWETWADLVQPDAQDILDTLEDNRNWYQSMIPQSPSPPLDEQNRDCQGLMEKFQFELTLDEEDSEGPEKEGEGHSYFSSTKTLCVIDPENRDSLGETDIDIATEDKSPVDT
# Cytochrome P450 2C19 (Homo sapiens), sequence (P33261 whole entry, looked up): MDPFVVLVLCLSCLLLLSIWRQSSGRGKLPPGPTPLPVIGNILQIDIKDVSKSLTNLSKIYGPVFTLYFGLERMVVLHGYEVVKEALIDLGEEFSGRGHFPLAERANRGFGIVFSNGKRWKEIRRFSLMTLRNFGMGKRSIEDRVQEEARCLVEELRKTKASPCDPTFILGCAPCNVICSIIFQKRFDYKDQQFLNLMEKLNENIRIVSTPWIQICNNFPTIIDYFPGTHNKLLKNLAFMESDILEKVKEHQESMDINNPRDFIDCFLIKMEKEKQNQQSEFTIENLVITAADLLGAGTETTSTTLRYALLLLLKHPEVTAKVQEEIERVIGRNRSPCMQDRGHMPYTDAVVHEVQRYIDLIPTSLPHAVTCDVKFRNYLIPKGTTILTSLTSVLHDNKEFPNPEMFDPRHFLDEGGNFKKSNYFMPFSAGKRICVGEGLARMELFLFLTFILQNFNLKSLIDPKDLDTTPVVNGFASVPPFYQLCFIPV
smiles,measurement,setting,value
CCCCCCCC/C=C\C/C=C\C/C=C\CCCC(=O)O,"activity change, negative = inhibition",[1],18.3% [at 3.88 µM] (inactive)
CO[C@@]12C[C@@H](COC(=O)c3cncc(Br)c3)CN(C)[C@H]1Cc1cn(C)c3cccc2c13,"activity change, negative = inhibition",[2]; at 17.2 µM (top of the series),-12% (inactive)
same,Potency,[3],5.01 µM (active) and 15.8 µM (active) and 39.8 µM (active)
same,"activity, negative = inhibition",[4]; at 17.2 µM (top of the series),-10.5% (inactive)
same,Potency,[5],> 20.6 µM (inactive) and > 46 µM (inactive)
same,Potency,[6],> 20.6 µM (inactive) and > 46 µM (inactive)
same,Potency,[7],inactive and 3.16 µM (active)
same,Potency,[8],inactive
same,Potency,[9],inactive
same,Potency,[10],6.31 µM (active)
same,Potency,[11],inactive
same,Potency,[1],inactive
CC(C)[C@@H]1[C@H]2CC[C@H](C2)[C@H]1N,"activity change, negative = inhibition",[2]; at 38 µM (top of the series),17.6% (inactive)
same,Potency,[3],inactive and 31.6 µM (active)
same,"activity change, negative = inhibition",[12],2.88% (inactive)
same,"activity, negative = inhibition",[4]; at 38 µM (top of the series),4.64% (inactive)
same,Potency,[5],> 46 µM (inactive)
same,Potency,[6],> 46 µM (inactive)
same,Potency,[13],inactive
same,Potency,[8],inactive
same,Potency,[9],inactive
same,Potency,[10],inactive
same,"activity change, negative = inhibition",[14],-6.29% (inactive)
same,max response,[14]; [18],-11.1%
same,max response,[14]; [19],-17.5%
same,Potency,[11],inactive
same,Potency,[1],1 µM (active)
CC[C@]1(O)C[C@@H]2CN(CCc3c([nH]c4ccccc34)[C@](C(=O)OC)(c3cc4c(cc3OC)N(C)[C@H]3[C@](O)(C(=O)OC)[C@@H](C(=O)OC)[C@@]5(CC)C=CCN6CC[C@@]43[C@@H]65)C2)C1,Potency,[3],inactive
same,Potency,[5],> 46 µM (inactive)
same,Potency,[6],> 46 µM (inactive)
same,Potency,[9],inactive
same,Potency,[15],inactive
same,Potency,[11],inactive
same,Potency,[1],inactive
C[C@@H](CCCCC(=O)Nc1ccc(C(F)(F)F)cc1)NCCc1cnc[nH]1,Potency,[3],inactive
same,Potency,[5],> 46 µM (inactive)
same,Potency,[6],> 46 µM (inactive)
same,Potency,[7],inactive
same,Potency,[13],inactive
same,Potency,[8],7.94 µM (active)
same,Potency,[16],5.01 µM (active)
same,Potency,[9],inactive
same,Potency,[15],inactive
same,Potency,[11],inactive
same,Potency,[1],inactive
O=C(NCCCCCCNC(=O)ON=C1CCCCC1)ON=C1CCCCC1,Potency,[1],inactive
OC[C@H]1NC[C@H](O)[C@@H](O)[C@H]1O,Potency,[3],inactive
same,Potency,[6],> 46 µM (inactive)
same,Potency,[13],inactive
same,"activity change, negative = inhibition",[14],-0.744% (inactive)
same,max response,[14]; [18],30%
same,max response,[14]; [19],27.8%
same,Potency,[15],inactive
same,Potency,[11],inactive
same,outcome,[17],inactive
O=C(Nc1ccccc1)[C@@]12C[C@@H]1/C(=N/O)c1ccccc1O2,Potency,[3],2.51 µM (active)
same,Potency,[5],> 46 µM (inactive)
same,Potency,[6],> 46 µM (inactive)
same,Potency,[13],inactive
same,Potency,[11],inactive
same,Potency,[1],inactive

# Source: PubChem BioAssay (NCATS)
